# In PubChem BioAssay (EPA / NIEHS):
# Activity calls are given as the source filed them. The calls were made as follows: active = hit-call score of the fitted dose curve at least 0.9, where 1 is the maximum; inactive = score below 0.9.
# Experiment: ATG_AP_1_CIS: Attagene CIS-FACTORIAL HepG2 Assay for human Activator Protein 1 (AP-1) (AID 2282931)
# Details: HepG2 Attagene cis-factorial AP-1 reporter mRNA; actives raise or lower the signal
# Experimental: ATG_CIS is a cell-based, multiplexed-readout assay that uses HepG2, a human liver cell line, with measurements taken at 24 hours after chemical dosing in a 24-well plate.ATG_AP_1_CIS is one of 52 assay component(s) measured or calculated from the ATG_CIS assay. It is designed to make measurements of mRNA induction, a form of inducible reporter, as detected with fluorescence intensity signals by Reverse transcription polymerase chain reaction (RT-PCR) and Capillary electrophoresis technology.Data from the assay component ATG_AP_1_CIS was analyzed into 1 assay endpoint. This assay endpoint, ATG_AP_1_CIS, was analyzed with bidirectional fitting relative to DMSO as the negative control and baseline of activity. Using a type of inducible reporter, measures of mRNA for gain or loss-of-signal activity can be used to understand the reporter gene at the transcription factor-level as they relate to the gene FOS and JUN. Furthermore, this assay endpoint can be referred to as a primary readout, because this assay has produced multiple assay endpoints where this one serves a reporter gene function. To generalize the intended target to other relatable targets, this assay endpoint is annotated to the dna binding intended target family, where the subfamily is basic leucine zipper.
# Human liver HepG2 cells are transiently transfected with multiple reporter transcription units (MRTUs) in 6-well plates using FuGene 6 reagent (Roche; 3 ml FuGene/1 mg DNA). The MRTU constructs are regulated by a cis-regulating element (promoter). […] A major difference between the CIS and TRANS system is that in CIS activities of endogenous TFs are measured, whereas the TRANS assay evaluates changes in activities of exogenous, chimeric NR-Gal4 proteins. […] At the end of 24 hour incubation, total RNA was isolated using TriZol reagent (Invitrogen). The isolated RNA is then reverse-transcribed using oligo(dT) primer and Mo-MLV reverse transcriptase (Invitrogen) with DNAse I (Ambion) treatment for 30 min. The one-tenth of the produced cDNA was amplified by PCR using Taq DNA polymerase (Invitrogen) and two reporter sequence-specific primers. The PCR products were fluorescently labeled by primer extension with 6-arboxyfluorescein (6-FAM) 5'-labeled reporter sequence-specific primer (2 min at 95 C, 20 s at 68 C and 10 min at 72 C) and these products were digested with 5U of HpaI (New England Biolabs) for 2h at 37 C. The fragments were purified using Qiaquick PCR columns (Qiagen), analyzed on an ABI 3130xL genetic analyzer (Applied Biosystems) with peak positions identified by using a set of X-rhodamine (ROX)-labeled MapMarker1000 molecular weight standards (BioVentures). The raw capillary electrophoresis data was processed using Attagraph software (Attagene).
Compound,outcome,AC50
NC(=O)c1cccnc1,inactive,
CCCCCC(=O)O[C@]1(C(C)=O)CC[C@H]2[C@@H]3CCC4=CC(=O)CC[C@]4(C)[C@H]3CC[C@@]21C,,36.5 µM (active)
CC(C)(C)c1cc(CCC(=O)OCCSCCOC(=O)CCc2cc(C(C)(C)C)c(O)c(C(C)(C)C)c2)cc(C(C)(C)C)c1O,inactive,
C/C=C(\C)C(=O)OC/C=C(\C)CCC=C(C)C,inactive,
c1ccc(OCCOc2ccccc2)cc1,inactive,
COC(=O)C(C)Oc1ccc(Oc2ncc(C(F)(F)F)cc2Cl)cc1 (stereo not given),inactive,
CCCCCCCCCCCCOCCOS(=O)(=O)O,inactive,
ClCCOCCOCCCl,inactive,
FC(F)(F)c1ccc(Cl)c(Cl)c1,inactive,
CC(C)(O)CCc1ccccc1,inactive,
CC(=O)c1ccc(O)cc1,inactive,
CNC(=C[N+](=O)[O-])NCCSCc1ccc(CN(C)C)o1,inactive,
CCCCCCOC(C)=O,inactive,
O=C(O)c1ccccc1O,inactive,
CCCc1ccc(N)cc1,inactive,
C=CCOC(=O)/C=C\C(=O)OCC=C,inactive,
C[C@]12CC[C@@H]3c4ccc(O)cc4CC[C@H]3[C@@H]1CC[C@@H]2O,inactive,
COc1ccccc1O,inactive,
CC(=O)c1ccc(C)cc1,inactive,
CC(CO)c1ccccc1 (stereo not given),inactive,

Compound,outcome,AC50
C=C/C(C)=C/C/C=C(\C)CCC=C(C)C,,125 µM (active)
CCC(C)COC(=O)CC(C)C (stereo not given),inactive,
CC(C)CCCC(C)(C)O,inactive,
CCCCC/C=C\C=C\C(=O)OCC,inactive,
CCCCCCCC1CCCC1=O (stereo not given),inactive,
CN(C)C,inactive,
C=COCC1CCC(COC=C)CC1 (stereo not given),inactive,
OCCN1CCOCC1,inactive,
CCCCCCC(O)CCOC(C)=O (stereo not given),inactive,
NS(=O)(=O)c1cc(C(=O)O)c(NCc2ccco2)cc1Cl,inactive,
CC/C=C\CCCCO,inactive,
CC1=CC(C)C(C=O)C(C)C1 (stereo not given) (tested in a mixture with another compound),inactive,
CC=CC(=O)C1=C(C)C=CCC1(C)C,inactive,
[Na+],inactive,
O=C(O)c1ccc(C(=O)O)c(C(=O)O)c1,inactive,
CC(C)=CC(=O)O,inactive,
OC[C@H]1O[C@@H](O[C@H]2[C@H](O)[C@@H](O)[C@H](O)O[C@@H]2CO)[C@H](O)[C@@H](O)[C@H]1O,inactive,
CC(=O)CCC=C(C)CCC=C(C)C,inactive,
CCC(=O)OC(C)(C)C1CC=C(C)CC1 (stereo not given),inactive,
C=CC(=O)OCC(CO)(COC(=O)C=C)COC(=O)C=C,,100 µM (active)
